The results in this text go back to PubChem BioAssay.

Molecules are shown by their SMILES.

Chain of Fibroblast growth factor 2 (Homo sapiens) (P09038 whole entry, looked up): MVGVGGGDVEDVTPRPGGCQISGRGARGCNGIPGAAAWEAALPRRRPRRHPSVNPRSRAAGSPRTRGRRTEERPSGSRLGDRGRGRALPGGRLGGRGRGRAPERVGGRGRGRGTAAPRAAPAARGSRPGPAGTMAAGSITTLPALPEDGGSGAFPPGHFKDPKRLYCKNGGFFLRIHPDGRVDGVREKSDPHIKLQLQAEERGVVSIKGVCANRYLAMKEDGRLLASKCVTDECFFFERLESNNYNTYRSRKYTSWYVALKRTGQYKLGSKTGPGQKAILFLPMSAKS

The assay concerns the target Fibroblast growth factor 2 (Homo sapiens) (UniProt P09038). Briefly: basic fibroblast growth factor binding to printed compounds – biochemical, small-molecule microarray, 635/667 nm fluorescence, primary screen (AID 1133). The conditions noted are these: FGF2, fluorescence 635/667, higher = more signal.
For the compound `O=C(NCc1ccccc1)[C@]1(Cc2ccccc2)N=C(c2ccc(OCCCO)cc2)O[C@@H]1c1ccccc1`, the composite z-score was -0.0759.

In the case of `C=C(C(=O)CC[C@H](OC(=O)c1cccnc1)c1ccc(OCCO)cc1)C(C)C`, the composite z-score turned out to be 0.859.

Regarding `O=C(O)[C@@]1(Cc2ccccc2)COC(c2ccc(OCCCO)cc2)=N1`, the composite z-score is -0.33.

Compound `CCOC(=O)C1=CC[C@@H](c2cccc(Br)c2)N(S(=O)(=O)c2ccc(C)cc2)[C@H]1c1ccc([N+](=O)[O-])cc1` displayed a composite z-score of 0.873.

With `CN(C)C(=O)[C@@]1(CCC(=O)OC(C)(C)C)COC(c2ccc(OCCCO)cc2)=N1`, the composite z-score was -0.357.

`O=C1O[C@H](c2ccccc2)[C@H](c2ccccc2)N2[C@H]1[C@@H](C(=O)N1CCN(c3ncccn3)CC1)[C@]1(C(=O)Nc3ccc(C#CCCO)cc31)[C@H]2c1ccc(OCCO)cc1` registered a composite z-score of 0.597.

Regarding `COC(=O)[C@@]1(Cc2ccccc2)[C@H]2c3cc(C(=O)N4CCCC4)n(CCO)c3C[C@H]2CN1C(=O)c1ccccc1`, the composite z-score is 0.0586.
